Compound activity from PubChem.
Sampled rows, rich in hits. Any-hit rate of the full collection: about 1.7%.
Fam108B inh: mouse Fam108B serine hydrolase inhibitors, primary screen, counter-screen for RBBP9 inhibitor project, biochemical, fluorescence polarization; AID 1947, 2009; 0.33% of 300,000 active; recombinant Fam108B, FP-Rh probe fluorescence polarization; inhibition, % at 9.51 µM;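 active = inhibition above the screen mean inhibition plus 3 SD, computed separately per campaign, cut at about 18% in these data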;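 also: inhibitors lower polarization as less probe binds the enzyme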
LYPLA1 counter: LYPLA1 inhibitors, primary screen, counter-screen for PME1 inhibitor project, biochemical, fluorescence polarization, FP-Rh probe ABPP | inhibition, % at 5.9 µM | 0.16% of 320,000 active | recombinant LYPLA1 | Acyl-protein thioesterase 1 (Homo sapiens), O75608;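 active = inhibition above the mean of all tested compounds plus 3 SD, set per campaign, cut at about 14% in these data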;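 also: inhibitors block serine hydrolase probe labeling of LYPLA1 so polarization falls; 0% = enzyme with DMSO and 100% = wells lacking LYPLA1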
GSTO1 counter: inhibitors of recombinant GSTO1, primary screen, counter-screen for RBBP9 inhibitor project, biochemical, fluorescence polarization; 1.1% of 300,000 active; inhibition, % at 5.96 µM; AID 1974, 2009; Glutathione S-transferase omega-1 (Homo sapiens), P78417; activity-based probe fluorescence polarization;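 active = inhibition above the campaign mean inhibition plus 3 SD, cut at about 35% in these data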;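 also: 0% = GSTO1-1 with DMSO and 100% = wells lacking GSTO1-1 enzyme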
Target sequence (P78417 whole entry, looked up): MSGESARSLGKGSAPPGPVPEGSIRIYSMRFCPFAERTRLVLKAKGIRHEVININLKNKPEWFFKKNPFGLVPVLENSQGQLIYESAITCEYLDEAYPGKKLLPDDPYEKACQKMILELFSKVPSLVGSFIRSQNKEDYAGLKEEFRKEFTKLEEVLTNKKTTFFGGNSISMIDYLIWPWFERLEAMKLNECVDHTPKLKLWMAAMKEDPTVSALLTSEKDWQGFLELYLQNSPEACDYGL
PME-1 primary: PME-1 inhibitors via competitive probe labeling, primary screen, biochemical, fluorescence polarization, FP-Rh probe, HTS | recombinant PME-1 | Protein phosphatase methylesterase 1 (Homo sapiens), Q9Y570 | 0.53% of 320,000 active | inhibition, % at 5.9 µM;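 active = inhibition above the campaign mean of all compounds plus 3 SD, cut at about 26% in these data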;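 also: competitive labeling of PME-1 active site by serine hydrolase directed probe; 0% = PME-1 with DMSO and 100% = wells lacking PME-1 enzyme; inhibitors block probe labeling so polarization falls and inhibition rises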
Target sequence (Q9Y570 whole entry, looked up): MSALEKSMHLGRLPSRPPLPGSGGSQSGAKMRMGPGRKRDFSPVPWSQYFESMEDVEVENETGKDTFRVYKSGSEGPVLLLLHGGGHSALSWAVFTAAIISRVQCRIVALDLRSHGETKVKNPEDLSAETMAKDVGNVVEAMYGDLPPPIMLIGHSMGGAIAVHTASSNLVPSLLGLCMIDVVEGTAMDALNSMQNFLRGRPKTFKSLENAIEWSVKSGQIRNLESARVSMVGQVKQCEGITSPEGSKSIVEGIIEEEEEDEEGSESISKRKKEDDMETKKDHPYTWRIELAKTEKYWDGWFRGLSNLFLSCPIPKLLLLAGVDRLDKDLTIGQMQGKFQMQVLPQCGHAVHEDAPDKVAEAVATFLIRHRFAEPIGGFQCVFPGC
PAD4 inh: human PAD4 inhibitors, primary screen, biochemical, fluorescence polarization, 1536-well format. Protein-arginine deiminase type-4 (Homo sapiens), Q9UM07. recombinant PAD4, RCA probe fluorescence polarization. inhibition, % at 6.36 µM. 0.41% of 330,000 active;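 active = percent inhibition above a cutoff equal to the mean of all tested compounds plus 3 SD, cut at about 15% in these data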;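 also: 0% = PAD4 with RCA probe and DMSO and 100% = probe without PAD4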
LYPLA2 counter: LYPLA2 inhibitors, primary screen, counter-screen for PME1 inhibitor project, biochemical, fluorescence polarization, FP-Rh probe ABPP. Acyl-protein thioesterase 2 (Homo sapiens), O95372. recombinant LYPLA2. inhibition, % at 5.9 µM. 0.38% of 320,000 active. AID 2177, 2009;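 active = inhibition above the screen-wide mean plus 3 SD, limit set per campaign, cut at about 26% in these data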;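 also: 0% = LYPLA2 with DMSO and 100% = wells lacking LYPLA2 enzyme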
LYPLA2 confirm: LYPLA2 inhibitors, retest, confirmation, counter-screen for PME1 inhibitor project, biochemical, fluorescence polarization, FP-Rh probe ABPP. shares compounds with LYPLA2 counter. recombinant LYPLA2. inhibition, % at 5.9 µM. 72% of 1,100 active. AID 2232, 2010;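 active = mean inhibition across replicates above the hit cutoff set in the primary screen, cut at about 26% in these data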;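 also: blocked labeling of the enzyme by serine hydrolase FP-Rh probe lowers polarization; 0% = enzyme with DMSO and 100% = wells lacking LYPLA2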
LYPLA2 gel ABPP: LYPLA2 inhibitors in proteome, late-stage follow-up, gel-based competitive ABPP, fluorescence, assay provider; shares compounds with LYPLA2 counter; rhLYPLA2 in mouse brain proteome, gel ABPP FP-Rh; 30% of 150 active; inhibition, % at 20 µM;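 active = inhibition of LYPLA2 enzyme probe labeling above about 50%, limit read from the data; inactive = inhibition below that limit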;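 also: loss of FP-Rh probe labeling of the LYPLA2 gel band measured as band density; 0% = DMSO only control band and 100% = blank gel background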
* hit, by the source's call.

CSCCC(NC(=O)c1ccc(Cl)c([N+](=O)[O-])c1)C(=O)N1CCN(C/C=C/c2ccccc2)CC1 (centres undefined) was read as Fam108B inh -4, LYPLA1 counter 1, GSTO1 counter 15, PME-1 primary 3, PAD4 inh -2, LYPLA2 counter 34* and LYPLA2 confirm 38*.
Screening COc1ccccc1NC(=O)COC(=O)c1cc2ccccc2cc1O returned LYPLA1 counter 0, PME-1 primary -3, PAD4 inh -1 and LYPLA2 counter 1.
Nc1cc(Cl)ccc1Oc1ccc2ccccc2c1 was read as Fam108B inh -3, LYPLA1 counter 3, GSTO1 counter 6, PME-1 primary 3, PAD4 inh -2, LYPLA2 counter 28* and LYPLA2 confirm 13.
For N#Cc1ccc(COC(=O)c2cnc3ccccc3n2)cc1 the results were Fam108B inh -1, LYPLA1 counter 2, GSTO1 counter 2, PME-1 primary 6, PAD4 inh 0, LYPLA2 counter 27* and LYPLA2 confirm 27*.
`Cn1c(=O)c2c(ncn2CC(=O)N/N=C/C(Br)=C/c2ccccc2)n(C)c1=O` gave Fam108B inh 1, LYPLA1 counter -1, GSTO1 counter 8, PME-1 primary -4, PAD4 inh -3, LYPLA2 counter 27* and LYPLA2 confirm 39*.
Screening CCOc1ccc(N(CC(=O)NC2CCCCC2)C(=O)CNC(=O)c2cccs2)cc1 returned Fam108B inh 3, LYPLA1 counter -1, GSTO1 counter -2, PME-1 primary -1, PAD4 inh 2 and LYPLA2 counter 5.
Screening CC(C)(C)NC(=O)C1CCN(C(=O)c2ccco2)CC1 returned Fam108B inh 2, LYPLA1 counter 2, GSTO1 counter 2, PME-1 primary -1, PAD4 inh -6 and LYPLA2 counter 0.
For Cc1cc(N2CCOCC2)nc2ccc(NC(=O)CCC(=O)N3CCN(c4cccc(C(F)(F)F)c4)CC3)cc12 the results were Fam108B inh 4, LYPLA1 counter 2, GSTO1 counter -1, PME-1 primary 9, PAD4 inh -3, LYPLA2 counter 41*, LYPLA2 confirm 51* and LYPLA2 gel ABPP 10.
`Cn1c(-c2ccc(F)cc2)cnc1NCc1cc2c(cc1[N+](=O)[O-])OCO2` gave Fam108B inh 0, LYPLA1 counter 3, GSTO1 counter -1, PME-1 primary 2, PAD4 inh 0, LYPLA2 counter 42* and LYPLA2 confirm 44*.
Screening Cc1ccc(C2OC34CCCCCC3C(C#N)(C(=N)O4)C2(C#N)C#N)cc1 (centres undefined) returned Fam108B inh 3, LYPLA1 counter -1, GSTO1 counter -3, PME-1 primary 1, PAD4 inh 2 and LYPLA2 counter -1.
CCOC(=O)N1CCN(C(c2ccc(C(C)C)cc2)c2sc3nc(C)nn3c2O)CC1 (centres undefined) was read as Fam108B inh -9, LYPLA1 counter -1, GSTO1 counter -4, PME-1 primary -12, PAD4 inh -4, LYPLA2 counter 69* and LYPLA2 confirm 67*.
`Cc1cccc(NC(=O)CSCc2cc(=O)n3nc(C4CC4)sc3n2)c1` gave Fam108B inh 2, LYPLA1 counter 0, GSTO1 counter 1, PME-1 primary 3, PAD4 inh -1 and LYPLA2 counter 6.
`Fc1ccc(/C=N/Nc2nn[nH]n2)cc1` gave Fam108B inh 0, LYPLA1 counter 1, GSTO1 counter 6, PME-1 primary 4, PAD4 inh 1 and LYPLA2 counter 0.
Cc1csc(NC(=O)CCCC(=O)c2ccccc2)n1 was read as Fam108B inh 2, LYPLA1 counter 3, GSTO1 counter 9, PME-1 primary 0, PAD4 inh 0 and LYPLA2 counter 8.
Screening O=C(Nc1ccc(N2CCN(C(=O)c3ccco3)CC2)cc1)c1ccccc1Br returned Fam108B inh 0, LYPLA1 counter 6, GSTO1 counter -20, PME-1 primary -7, PAD4 inh -1, LYPLA2 counter 34* and LYPLA2 confirm 30*.
Screening O=C(COc1ccc(Br)cc1)NNC(=S)NC(=O)c1ccccc1[N+](=O)[O-] returned Fam108B inh -1, LYPLA1 counter 0, GSTO1 counter 1, PME-1 primary -6, PAD4 inh -2, LYPLA2 counter 33* and LYPLA2 confirm 31*.
O=[N+]([O-])c1cccnc1SCc1ccccc1 was read as Fam108B inh 4, LYPLA1 counter 1, GSTO1 counter -3, PME-1 primary 6, PAD4 inh -3, LYPLA2 counter 38* and LYPLA2 confirm 49*.
CCN(CC(=O)Nc1c(F)cccc1F)C(=O)CNC(=O)C1CCCCC1 was read as Fam108B inh -4, LYPLA1 counter 3, GSTO1 counter -1, PME-1 primary 0, PAD4 inh -1 and LYPLA2 counter -5.
For COc1ccccc1C1CC(c2ccc(Cl)cc2Cl)Nc2nc(N)nn21 (centres undefined) the results were Fam108B inh 4, LYPLA1 counter -1, GSTO1 counter 3, PME-1 primary 0, PAD4 inh 2, LYPLA2 counter 43* and LYPLA2 confirm 34*.
`COc1ccccc1C(=O)Nc1onc(C)c1C#N` gave Fam108B inh -2, LYPLA1 counter 1, GSTO1 counter 2, PME-1 primary 6, PAD4 inh -6 and LYPLA2 counter 8.
For COc1cc(N)c(Cl)cc1C(=O)N[C@H]1CCN(CCCOc2ccc(F)cc2)C[C@H]1OC the results were Fam108B inh -1, LYPLA1 counter 14, GSTO1 counter 4, PME-1 primary -4, PAD4 inh 2, LYPLA2 counter 27* and LYPLA2 confirm 31*.
